Most compounds without a hit are left out; they make up all but 12% or so of the library.
SARS PLP yeast – blocks SARS-CoV papain-like protease in a yeast assay. S. cerevisiae expressing SARS-CoV PLpro, growth rescue. Potency, µM (top dose mostly 32.9 µM), without a hit: at the highest dose activity, positive = growth rescue, actives largely listed as activators. hit rate 0.19% among 330,000. AID 485353; calls by dose curve; also: 0% is about no effect; nearly all actives have a fitted effect of over 55% in size
Pf growth 48h – P. falciparum growth inhibition at 48 hours (one generation) | P. falciparum luciferase growth in erythrocytes, 48 h | Potency, µM (top dose mostly 28.7 µM), for the others: at the highest dose activity change, negative = inhibition, actives largely listed as inhibitors | hit rate 5.9% among 310,000 | AID 504832; also: % is scaled to controls: 0 for no effect and ±100 for the full control effect
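Read-out is firefly luciferase luminescence from an integrated reporter in P. falciparum, so falling signal marks reduced parasite growth. Infected erythrocytes were at 2% hematocrit and 0.1% parasitemia (final) in Albumax-supplemented RPMI 1640.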
Pf growth 96h – P. falciparum growth inhibition at 96 hours; P. falciparum luciferase reporter growth, 96 h; Potency, µM (top dose mostly 28.7 µM), for inactives: at the top dose activity change, negative = inhibition, most hits filed as inhibitors; hit rate 6.9% among 320,000; also: % is scaled to controls: 0 for no effect and ±100 for the full control effect
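Two-generation exposure (96 h) targets delayed-death phenotype. Reporter parasites carrying integrated firefly luciferase, in red cells at 2% hematocrit and 0.05% parasitemia final, kept at 37 C, 5% CO2; luminescence loss indicates inhibition.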
HCV inhibitor – inhibitors of hepatitis C virus infection | hit rate 3.4% among 340,000 | Potency, µM (doses to about 41.8 µM), without a hit: at the highest dose activity change, negative = inhibition, most hits filed as inhibitors | Huh7.5.1 HCVcc-Cre infection, luciferase reporter, 44 h | AID 651820; also: % is scaled to controls: 0 for no effect and ±100 for the full control effect
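Luciferase read-out (15 sec integration) after a 15 min room-temperature substrate step quantifies HCVcc-Cre infection. Cells, 1,000 per well, had compound added 4 h post-plating, then virus at ~0.5 moi, and were cultured 44 h.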
AMA1-RON2 inh – disrupts binding of P. falciparum AMA1 to RON2. hit rate 0.2% among 360,000. Potency, µM (series often up to 58.2 µM), for inactives: top-dose activity change, negative = inhibition, usual class: inhibitors. AID 720542. AlphaScreen AMA1-biotinylated RON2 peptide binding;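 also: 0% = vehicle wells and -100% = peptide control; nearly all actives have a fitted effect of over 45% in size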
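AMA1 (3D7) with his tag at 25 nM final met compounds first, then biotinylated RON2 peptide at 25 nM; detection used donor plus acceptor beads, 10 µg/mL apiece, read by AlphaScreen after 30 min at room temperature.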
NS1 inh – influenza NS1 inhibition; Potency, µM (doses to about 46.1 µM), without a hit: top-dose activity, positive = more growth; hit rate 0.4% among 270,000; calls by dose curve; also: actives are rising curves; nearly all actives have a fitted effect of over 50% in size
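Recovery from NS1-induced slow growth read by OD600 in budding yeast switched to galactose assay medium (pH 6.0, -URA) at 1:100 dilution. Compound 23 nl per well; the matching strain lacking NS1 serves as control.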
Starred values were filed as active, the others as inactive; ! = not active in a repeat; [ ] = another dose, or the depositor's remark. Unless noted, calls follow the shape of the dose curve; as a rule, active = well fitted curve in the direction sought with a large enough effect; inconclusive = small, poorly fitted or top-dose-only effect, or another doubt; inactive = no such curve, though single readings can be large; an effect the other way counts as inactive or inconclusive. Potency is read from the fitted curve at half-maximal effect.

Results for Cc1cccc(Cn2nnc3c2C(=O)c2ccccc2C3=O)c1 ?
SARS PLP yeast: 6%; Pf growth 48h: inconclusive; Pf growth 96h: 2.9µM*; HCV inhibitor: inconclusive; AMA1-RON2 inh: -14%; NS1 inh: -5%

Results for Cc1ccc(C(=O)N2c3ccc(F)cc3CCC2C)o1 (centres undefined) ?
SARS PLP yeast: -12%; Pf growth 48h: inconclusive; Pf growth 96h: inconclusive; HCV inhibitor: -5%; AMA1-RON2 inh: 3%; NS1 inh: 1%

How did Cc1ccccc1CNC(=O)C(=O)NCC1OCCCN1S(=O)(=O)c1cccs1 (centres undefined) do in these assays?
SARS PLP yeast: -1%; Pf growth 48h: inconclusive; Pf growth 96h: inconclusive; HCV inhibitor: 5%; AMA1-RON2 inh: -3%; NS1 inh: 2%

Results for O=C(CCC1N=C2c3ccccc3N=C(SCC(=O)NCc3ccco3)N2C1=O)NCc1ccco1 (centres undefined) ?
SARS PLP yeast: 0%; Pf growth 48h: -17%; Pf growth 96h: inconclusive; HCV inhibitor: 5%; AMA1-RON2 inh: -14%

What do the screens show for `O=C(NCC1(N2CCOCC2)CCCCC1)c1cccc(S(=O)(=O)Nc2ccc(F)cc2)c1`?
SARS PLP yeast: -7%; Pf growth 48h: 10µM*; Pf growth 96h: inconclusive; HCV inhibitor: -22%; AMA1-RON2 inh: -6%

What do the screens show for `O=C(Nc1ccc([N+](=O)[O-])cc1)C1CC1(c1ccccc1)c1ccccc1` (centres undefined)?
SARS PLP yeast: 20%; Pf growth 48h: 12µM*; Pf growth 96h: inconclusive; HCV inhibitor: inconclusive; AMA1-RON2 inh: 2%; NS1 inh: 1%

How did CCN1C/C(=C\c2cccc([N+](=O)[O-])c2)C(=O)/C(=C/c2cccc([N+](=O)[O-])c2)C1 do in these assays?
SARS PLP yeast: -27%; Pf growth 48h: 2.9µM*; Pf growth 96h: 42%; HCV inhibitor: 2.5µM*; AMA1-RON2 inh: -12%; NS1 inh: -28%

How did O=C(c1cc(-c2ccco2)on1)N1CCN(C(c2ccccc2)c2ccccc2)CC1 do in these assays?
SARS PLP yeast: -13%; Pf growth 48h: 12µM*; Pf growth 96h: 25%; HCV inhibitor: 2.5µM*; AMA1-RON2 inh: 12%; NS1 inh: -33%

Results for CCOc1ccc(CCNC(=O)c2cccc(-n3cnnn3)c2)cc1OCC ?
SARS PLP yeast: -4%; Pf growth 48h: inconclusive; Pf growth 96h: inconclusive; HCV inhibitor: inconclusive; AMA1-RON2 inh: -6%[11.6 µM]

What do the screens show for `Cc1ccc(/C=N/c2sc3c(c2C#N)CCC3)s1`?
SARS PLP yeast: -5%; Pf growth 48h: 71%; Pf growth 96h: 7.4µM*; HCV inhibitor: 3%; AMA1-RON2 inh: 4%; NS1 inh: 0%

What do the screens show for `COc1ccc(CN[C@H](C)C(=O)O)cc1`?
NS1 inh: -6%

How did CCCCNC(=O)c1c(CSc2ccc(Cl)cc2)noc1C(=O)NCCC do in these assays?
SARS PLP yeast: 2%; Pf growth 48h: -95%; Pf growth 96h: inconclusive; HCV inhibitor: inconclusive; AMA1-RON2 inh: 16%

How did COc1ccc(C(=O)Cn2cc([N+](=O)[O-])nc2C)cc1 do in these assays?
SARS PLP yeast: -4%; Pf growth 48h: 5%[0.00184 µM]; Pf growth 96h: 25%; HCV inhibitor: 4%; AMA1-RON2 inh: 15%; NS1 inh: -5%

How did CCOC(=O)N1CCN(C(=O)CSCC(=O)Nc2nc(-c3ccc(-c4ccccc4)cc3)cs2)CC1 do in these assays?
SARS PLP yeast: -4%; Pf growth 48h: inconclusive; Pf growth 96h: 10µM*; HCV inhibitor: 5.6µM*; AMA1-RON2 inh: -3%; NS1 inh: 21%

Results for CCN(CC)CCCN(C(=O)c1ccco1)c1nc(-c2ccc(C)cc2)cs1 ?
SARS PLP yeast: 0%; Pf growth 48h: inconclusive; Pf growth 96h: 60%; HCV inhibitor: inconclusive; AMA1-RON2 inh: -11%; NS1 inh: -1%

What do the screens show for `Cc1ccc(S(=O)(=O)N2CCC(C(=O)O)CC2)cc1`?
SARS PLP yeast: 1%; Pf growth 48h: -1%; Pf growth 96h: 48%; HCV inhibitor: 9%; AMA1-RON2 inh: -15%; NS1 inh: -1%

How did CN(c1cccc(NC(=O)CN(c2ccc(F)cc2)S(C)(=O)=O)c1)S(C)(=O)=O do in these assays?
SARS PLP yeast: 0%; Pf growth 48h: inconclusive; Pf growth 96h: -10%; HCV inhibitor: 26%; AMA1-RON2 inh: 2%; NS1 inh: 0%

Results for CN1CCc2cccc3c2[C@H]1Cc1ccc(O)c(O)c1-3 ?
SARS PLP yeast: -17%; Pf growth 48h: 2.9µM*; Pf growth 96h: 2.3µM*!; HCV inhibitor: inconclusive; AMA1-RON2 inh: 10µM*; NS1 inh: -14%

Results for COc1ccc(COc2cc(-c3cccc(OC)c3)nc3ccc(NC(=O)c4cccnc4)cc23)cc1 ?
SARS PLP yeast: 6%; Pf growth 48h: 2.9µM*; Pf growth 96h: 2.3µM*; HCV inhibitor: inconclusive; AMA1-RON2 inh: -2%; NS1 inh: inconclusive

What do the screens show for `CNc1ccc2oc(C[C@H]3O[C@@]4(CC[C@H]3C)O[C@H]([C@H](C)C(=O)c3ccc[nH]3)[C@H](C)C[C@H]4C)nc2c1C(=O)O`?
SARS PLP yeast: -10%; Pf growth 48h: 0.93µM*; Pf growth 96h: 0.41µM*; HCV inhibitor: 2.2µM*; AMA1-RON2 inh: 80%; NS1 inh: -46%

What do the screens show for `CCN(CC)S(=O)(=O)c1ccc2c(c1)c(=O)c(C(=O)NCc1ccc3c(c1)OCO3)cn2C`?
SARS PLP yeast: -4%; Pf growth 48h: -10%; Pf growth 96h: -5%; HCV inhibitor: 1%[0.335 µM]; NS1 inh: 0%

How did CCCc1cc(=O)oc2cc(C)cc(OC(C)C(=O)NCCCN3CCOCC3)c12 (centres undefined) do in these assays?
SARS PLP yeast: 4%; Pf growth 48h: inconclusive; Pf growth 96h: inconclusive; HCV inhibitor: -6%; AMA1-RON2 inh: 4%; NS1 inh: -12%

Results for Cn1c(=O)oc2cc(S(=O)(=O)N3CCCC(C(=O)N4CC=C(c5ccccc5)CC4)C3)ccc21 (centres undefined) ?
SARS PLP yeast: 4%; Pf growth 96h: -2%; NS1 inh: 10µM*

How did CCOc1cc(C(N)=O)cc(Cl)c1OCc1ccccc1 do in these assays?
SARS PLP yeast: -5%; Pf growth 48h: -1%; Pf growth 96h: 15%; HCV inhibitor: 13µM*; AMA1-RON2 inh: 1%; NS1 inh: -7%

Results for O=c1[nH]c(=O)n(Cc2ccccc2)c2c1C(C(F)(F)F)(C(F)(F)F)N=C(c1ccco1)N2 ?
SARS PLP yeast: 1%; Pf growth 48h: inconclusive; Pf growth 96h: inconclusive; HCV inhibitor: -1%; AMA1-RON2 inh: 23%; NS1 inh: 0%

How did CN(C)C(=O)c1ccc(NC(=O)c2cccc(S(=O)(=O)N3CCCc4ccccc43)c2)cc1 do in these assays?
SARS PLP yeast: 1%; Pf growth 48h: 5.2µM*; Pf growth 96h: 9.3µM*; HCV inhibitor: inconclusive; AMA1-RON2 inh: -1%

Compound activity deposited in PubChem BioAssay by National Center for Advancing Translational Sciences (NCATS).
